Tests used:
Assay in all cases: protein binding microarray; high values mean tight binding
Details in all cases: dsDNA, one strand shown
RELARELA (p65 homodimer) = RELARELA (p65 homodimer) (Homo sapiens, UniProt Q04206 1-307)
p50p50 homodimer = p50p50 homodimer (Homo sapiens, UniProt P19838 7-356)
p52p52 homodimer = target: T1, p52p52 homodimer (Homo sapiens, UniProt Q00653 4-332)
T1 sequence: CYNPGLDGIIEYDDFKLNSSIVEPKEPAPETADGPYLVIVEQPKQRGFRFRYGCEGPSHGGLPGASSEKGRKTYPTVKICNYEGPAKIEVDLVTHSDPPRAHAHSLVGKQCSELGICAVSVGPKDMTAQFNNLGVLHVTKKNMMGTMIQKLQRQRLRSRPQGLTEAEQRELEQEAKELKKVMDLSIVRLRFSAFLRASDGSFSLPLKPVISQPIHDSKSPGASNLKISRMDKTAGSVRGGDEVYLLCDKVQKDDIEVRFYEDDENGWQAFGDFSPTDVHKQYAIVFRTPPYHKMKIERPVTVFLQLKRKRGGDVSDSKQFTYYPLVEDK

[1] = target: RELA (p65) subunit of heterodimer;p50 subunit (Homo sapiens;Homo sapiens, UniProt Q04206;P19838 1-307;7-356)
RELA (p65) subunit of heterodimer;p50 subunit, sequence (Q04206 1-307, chain 1 of 2): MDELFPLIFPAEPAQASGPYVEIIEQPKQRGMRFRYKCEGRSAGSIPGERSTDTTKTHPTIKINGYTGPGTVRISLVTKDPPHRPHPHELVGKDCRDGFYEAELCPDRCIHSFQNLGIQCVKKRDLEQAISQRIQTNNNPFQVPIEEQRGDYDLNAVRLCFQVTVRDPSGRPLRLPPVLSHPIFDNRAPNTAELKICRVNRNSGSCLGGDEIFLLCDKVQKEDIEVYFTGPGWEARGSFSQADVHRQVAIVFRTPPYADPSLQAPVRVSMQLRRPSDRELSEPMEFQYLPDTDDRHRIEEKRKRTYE
RELA (p65) subunit of heterodimer;p50 subunit, sequence (P19838 7-356, chain 2 of 2): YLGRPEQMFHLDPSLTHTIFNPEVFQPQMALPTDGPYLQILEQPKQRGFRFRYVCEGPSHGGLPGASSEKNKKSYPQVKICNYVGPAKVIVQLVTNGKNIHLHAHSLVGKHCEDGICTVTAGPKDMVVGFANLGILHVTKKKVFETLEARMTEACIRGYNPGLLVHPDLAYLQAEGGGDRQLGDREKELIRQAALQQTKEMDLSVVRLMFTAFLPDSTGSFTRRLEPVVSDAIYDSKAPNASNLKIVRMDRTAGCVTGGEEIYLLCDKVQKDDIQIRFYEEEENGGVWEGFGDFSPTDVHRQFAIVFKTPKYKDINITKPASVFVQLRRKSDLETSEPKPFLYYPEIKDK

[2] = target: RELA (p65) subunit of heterodimer;p52 subunit (Homo sapiens;Homo sapiens, UniProt Q04206;Q00653 1-307;4-332)
RELB subunit;p50 subunit = RELB subunit;p50 subunit (Homo sapiens;Homo sapiens, UniProt Q01201;P19838 120-401;7-356)
RELB subunit;p52 subunit = target: T2, RELB subunit;p52 subunit (Homo sapiens;Homo sapiens, UniProt Q01201;Q00653 120-401;4-332)
T2 sequence 1: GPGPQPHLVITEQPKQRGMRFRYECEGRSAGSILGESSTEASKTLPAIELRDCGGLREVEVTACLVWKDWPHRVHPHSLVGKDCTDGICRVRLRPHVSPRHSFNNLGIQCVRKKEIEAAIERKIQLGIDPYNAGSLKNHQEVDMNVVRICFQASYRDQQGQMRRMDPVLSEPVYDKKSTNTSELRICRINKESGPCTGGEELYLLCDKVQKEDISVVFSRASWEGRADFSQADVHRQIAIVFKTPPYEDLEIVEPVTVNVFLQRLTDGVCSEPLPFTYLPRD
T2 sequence 2: T1 sequence

[3] = target: C-Rel subunit;p50 subunit (Homo sapiens;Homo sapiens, UniProt Q04864;P19838 1-285;7-356)
[4] = target: T3, C-Rel subunit;p52 subunit (Homo sapiens;Homo sapiens, UniProt Q04864;Q00653 1-285;4-332)
T3 sequence 1: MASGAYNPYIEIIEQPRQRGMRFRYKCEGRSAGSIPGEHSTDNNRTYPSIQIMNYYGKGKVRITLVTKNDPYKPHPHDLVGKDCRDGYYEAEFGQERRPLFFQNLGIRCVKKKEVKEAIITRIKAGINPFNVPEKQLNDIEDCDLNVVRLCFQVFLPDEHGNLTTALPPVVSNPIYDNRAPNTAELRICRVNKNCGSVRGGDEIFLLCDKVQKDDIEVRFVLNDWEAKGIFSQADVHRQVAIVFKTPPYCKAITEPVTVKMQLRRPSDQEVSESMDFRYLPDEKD
T3 sequence 2: T1 sequence

RELARELA (p65 homodimer), sequence (Q04206 1-307): as the sequence (Q04206 1-307, chain 1 of 2) above
p50p50 homodimer, sequence (P19838 7-356): as the sequence (P19838 7-356, chain 2 of 2) above

Sequence | binding signal (RELARELA (p65 homodimer)) [z-score] | binding signal (p50p50 homodimer) [z-score] | binding signal (p52p52 homodimer) [z-score] | binding signal [1] [z-score] | binding signal [2] [z-score] | binding signal (RELB subunit;p50 subunit) [z-score] | binding signal (RELB subunit;p52 subunit) [z-score] | binding signal [3] [z-score] | binding signal [4] [z-score]
GGAATGCCCCC | 2.8 | 1.02 | 1.8 | 2.08 | 2.18 | 1.13 | 1.75 | 1.61 | 2.48
GAGAATACCCC | 0.964 | 1.14 | 0.914 | 1.24 | 1.18 | 1.05 | 1.31 | 1.03 | 0.996
AAGAATGTCCC | 1.27 | 0.914 | 0.691 | 0.927 | 0.625 | 0.695 | 0.54 | 0.518 | 0.463
AGGATCACCCT | -0.477 | -0.136 | -0.277 | -0.316 | -0.525 | -0.14 | -0.242 | -0.558 | -0.421
GGGGATTCCCT | 3.57 | 1.37 | 3.18 | 2.6 | 3.05 | 2.45 | 2.75 | 2.76 | 3.46
CAATGAATCCC | -0.259 | -0.487 | -0.235 | -0.428 | -0.353 | -0.22 | -0.356 | -0.0958 | -0.345
AGAATTTCCCC | 3.09 | 1.24 | 2.64 | 2.2 | 2.3 | 2.59 | 2.28 | 1.85 | 2.29
AGATTACCCCC | 0.372 | 1.19 | 0.936 | 1.24 | 1.2 | 1.18 | 1.63 | 1.21 | 1.12
GAAATGCTCCC | -0.193 | -0.556 | -0.401 | -0.482 | -0.537 | -0.542 | -0.819 | -0.726 | -0.598
CAAAACACCCC | 0.0833 | 0.707 | 0.313 | 0.534 | 0.701 | 0.488 | 1.03 | 0.611 | 0.701
AGAATCCCCCC | 1.06 | 1.63 | 2.16 | 2.66 | 2.29 | 2.64 | 2.51 | 1.9 | 2.21
AAAGTCCCCCT | 0.889 | 1.59 | 1.86 | 2.31 | 1.72 | 2.26 | 2.4 | 1.7 | 1.82
CAAATGCCCCT | 0.347 | 1.15 | 1.14 | 1.2 | 1.19 | 1.21 | 1.47 | 0.882 | 1.38
GAAGAATCCCC | 1.11 | 1.36 | 2.18 | 2.18 | 1.83 | 2.29 | 1.85 | 1.56 | 1.53
GAGGGAGCCCT | -0.902 | -0.904 | -0.464 | -0.859 | -0.736 | -0.793 | -0.682 | -1.28 | -0.682
CGGAATTTCCT | 3.7 | -0.012 | -0.109 | 1.2 | 0.553 | -0.413 | -0.0415 | 0.843 | 0.719
CGGGTGCCCCC | -0.0899 | 0.777 | 0.373 | 0.794 | 0.707 | 0.779 | 1.05 | 0.974 | 0.84
AGGTATACCCT | -0.0429 | -0.139 | -0.102 | -0.262 | -0.241 | -0.242 | -0.17 | -0.467 | -0.258
AAAAATTCCCC | 3.28 | 1.42 | 2.98 | 2.27 | 2.54 | 2.96 | 2.46 | 2.04 | 2.78
AAAGTGGTCCC | -0.237 | 0.456 | 0.16 | -0.319 | -0.267 | 0.24 | -0.0596 | -0.25 | -0.422
AAGAAGGTCCT | -0.0161 | -1.4 | -0.396 | -1.13 | -0.801 | -0.786 | -0.511 | -1.3 | -0.718
AGGGGGGCCCT | -0.0645 | 0.812 | 0.991 | 0.478 | 1.13 | 0.542 | 1.2 | 0.525 | 1.04
CAAGGTTCCCC | 0.544 | 1.15 | 1.29 | 1.68 | 1.31 | 1.5 | 1.58 | 1.36 | 1.06
GGGTTGGTCCT | -0.152 | -1.58 | -0.471 | -0.621 | -0.757 | -0.889 | -0.766 | -1.12 | -0.527
GAAAACATCCC | 0.244 | -0.173 | -0.106 | -0.0842 | -0.0683 | -0.24 | -0.321 | -0.174 | -0.211
GAAGGAGTCCT | -0.288 | -1.55 | -0.648 | -0.892 | -0.934 | -0.985 | -0.808 | -1.08 | -0.746
CAGAAAGTCCT | 1.03 | -0.724 | -0.508 | -0.351 | -0.61 | -0.693 | -0.785 | -0.362 | -0.371
CAAAGTCCCCT | 0.169 | 1.47 | 1.68 | 1.79 | 1.67 | 2.07 | 1.96 | 1.43 | 1.57
GGGTAGGCCCC | -0.379 | 0.314 | 1.45 | 0.396 | 1.04 | 0.459 | 0.305 | 0.392 | 0.593
CGAAAGTTCCT | 0.451 | -0.747 | -0.53 | -0.689 | -0.651 | -0.963 | -0.709 | -0.537 | -0.406
